Screens as filed in PubChem BioAssay.
Lassa entry inh = qHTS for Inhibitors of binding or entry into cells for Lassa Virus | Lassa virus pseudotype entry inhibition, cell reporter | 300,000 compounds, 1.2% hits | Potency, µM (series often up to 37.9 µM), hits mostly inhibitors; calls by dose curve; tested in HEK293 cells; note: nearly all actives have a fitted effect of over 50% in size
Pf growth 48h = Primary qHTS for delayed death inhibitors of the malarial parasite plastid, 48 hour incubation. Potency, µM (doses to about 28.7 µM), usual class: inhibitors. P. falciparum luciferase growth in erythrocytes, 48 h. AID 504832, 2011. 310,000 compounds, 5.9% hits
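Parasite viability was followed by luminescence of a genomically integrated firefly luciferase. Cultures held 0.1% parasitemia at 2% hematocrit (final), incubated under 5% CO2 at 37 C.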
CHX counter = Cycloheximide Counterscreen for Small Molecule Inhibitors of Shiga Toxin; 300,000 compounds, 12% hits; max response, %; AID 2314, 2010; cell reporter, cycloheximide protein synthesis inhibition counterscreen; in the data active = max response mostly above about 13%, no sharp cut-off; inactive = mostly below about 14%; note: read at 38.3 µM for the half of the compounds with a filed dose
Shiga toxin inh = A qHTS for Small Molecule Inhibitors of Shiga Toxin. Vero cells, Shiga toxin protein synthesis inhibition reporter. inhibition, % at 38.7 µM. 290,000 compounds, 9.2% hits; in the data active = inhibition mostly above about 28%, no sharp cut-off; inactive = mostly below about 43%
Pf growth 96h = Primary qHTS for delayed death inhibitors of the malarial parasite plastid, 96 hour incubation; 320,000 compounds, 6.9% hits; Potency, µM (series often up to 28.7 µM), actives largely listed as inhibitors; P. falciparum luciferase reporter growth, 96 h; AID 504834, 2011
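Readout is luminescence from an integrated firefly luciferase in P. falciparum. Red cells, 2% hematocrit and 0.05% parasitemia final, were cultured with compound through two parasite generations (96 hours) at 37 C, 5% CO2.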
Marburg entry inh = qHTS for inhibitors of binding or entry into cells for Marburg Virus. Marburg virus pseudotyped entry inhibition, cell reporter. Potency, µM (titrated, usually from 37.8 µM), usual class: inhibitors. 300,000 compounds, 1.8% hits. AID 540276, 2011; calls by dose curve; tested in HEK293 cells
Hits are given with their value; [ ] = another dose, or the depositor's remark. Only some compounds are listed: those with a hit (about 19% of all), similar ones and a draw of the others. Unless noted, calls come from the whole dose curve; as a rule, active = well fitted inhibition curve with a large enough effect; inconclusive = small, poorly fitted or top-dose-only effect, or another doubt; inactive = no such curve, though single readings can be large or run the other way.

Cc1ccc2nc(C)c(C)nc2c1N was read as Lassa entry inh inactive, Pf growth 48h inactive, CHX counter inactive, Shiga toxin inh inactive, Pf growth 96h inconclusive and Marburg entry inh inconclusive.
Screening COc1ccc(C2CC(=O)N(CC(=O)NCC3CCCO3)c3ccccc3S2)cc1OC (stereo not given) returned Pf growth 48h inconclusive, CHX counter 25, Shiga toxin inh inactive and Pf growth 96h inconclusive.
`C=CCc1cc(Cl)ccc1OCCOCCNC(C)CC` (stereo not given) gave Lassa entry inh inconclusive, Pf growth 48h inconclusive, CHX counter inactive, Shiga toxin inh inactive, Pf growth 96h inconclusive and Marburg entry inh 11µM.
`Cc1ccc(N/C(=C\C(=O)c2ccccc2)C(=O)O)cc1` gave Lassa entry inh inactive, Pf growth 48h inactive, CHX counter 47, Shiga toxin inh 100, Pf growth 96h inactive and Marburg entry inh inconclusive.
Screening N#C/C(=C\c1cccnc1)c1nc2ccccc2[nH]1 returned Lassa entry inh inactive, Pf growth 48h inconclusive, CHX counter 36, Shiga toxin inh 57, Pf growth 96h inconclusive and Marburg entry inh inconclusive.
For CCOC(=O)c1ccc(NC(=S)Nc2ccccc2)cc1 the results were Lassa entry inh inconclusive, Pf growth 48h inactive, CHX counter inactive, Shiga toxin inh inactive, Pf growth 96h inactive and Marburg entry inh inactive.
CC(=O)O[C@H]1C[C@@]2(C)[C@@H](C[C@@H](O)[C@H]3[C@@]4(C)CC[C@@H](O)[C@@H](C)[C@@H]4CC[C@@]32C)/C1=C(\CCC=C(C)C)C(=O)O was read as Pf growth 48h 12µM and Pf growth 96h inconclusive.
CC(=O)CCc1c(C)c2cc(C)ccc2[nH]c1=O was read as Lassa entry inh inactive, Pf growth 48h inactive, CHX counter 32.7, Shiga toxin inh inactive, Pf growth 96h inactive and Marburg entry inh inactive.
Screening CC1(C)Cc2cccc(OCC(O)CN3CCN(c4ccccn4)CC3)c2O1 (stereo not given) returned Lassa entry inh inactive, Pf growth 48h 12µM, CHX counter inactive, Shiga toxin inh inactive, Pf growth 96h inconclusive and Marburg entry inh inactive.
Screening O=C1C(Nc2cccc(O)c2)=C(N2CCCCC2)C(=O)c2ccccc21 returned Lassa entry inh inactive, Pf growth 48h inconclusive, CHX counter 35, Shiga toxin inh 51, Pf growth 96h 0.41µM and Marburg entry inh inconclusive.
Cc1ccc2oc(=O)c(/C=C(\O)c3sc(C)nc3C)nc2c1 was read as Lassa entry inh inactive, Pf growth 48h inconclusive, CHX counter inactive, Shiga toxin inh inactive, Pf growth 96h 10µM and Marburg entry inh inactive.
`Cc1ccccc1OCC(=O)NCCc1nc2ccccc2[nH]1` gave Lassa entry inh inactive, Pf growth 48h inactive, CHX counter inactive, Shiga toxin inh inactive, Pf growth 96h inactive and Marburg entry inh inconclusive.
For Cc1ccc(C(=O)NCCCN2CCOCC2)c(C)c1 the results were Lassa entry inh inactive, Pf growth 48h inactive, CHX counter 20, Shiga toxin inh inactive, Pf growth 96h inactive and Marburg entry inh inactive.
`COc1ccc(F)c(CN2CCC(n3nccc3NC(=O)C3CCOC3)CC2)c1` (stereo not given) gave Lassa entry inh inconclusive, Pf growth 48h inactive, CHX counter inactive, Shiga toxin inh inactive, Pf growth 96h inconclusive and Marburg entry inh inactive.
O=C(Cc1ccc(Cl)cc1)Nc1ncc([N+](=O)[O-])s1 was read as Lassa entry inh inactive, Pf growth 48h inactive, CHX counter 43.2, Shiga toxin inh 67.4, Pf growth 96h inactive and Marburg entry inh inconclusive.
O=C(Nc1cc(Br)ccc1O)c1cc(-c2ccc3c(c2)OCO3)on1 was read as Lassa entry inh inactive, Pf growth 48h inconclusive, CHX counter 15, Shiga toxin inh 77, Pf growth 96h inactive and Marburg entry inh inactive.
Screening CSCC(=O)Nc1cc(C)on1 returned Lassa entry inh inactive, Pf growth 48h inactive, CHX counter inactive, Shiga toxin inh inactive, Pf growth 96h inactive and Marburg entry inh inactive.
Screening CN1CCN(c2c(F)cc([N+](=O)[O-])c(N)c2Br)CC1 returned Lassa entry inh inconclusive, Pf growth 48h inactive, CHX counter inactive, Shiga toxin inh inactive, Pf growth 96h inactive and Marburg entry inh inactive.
For CC1(NC(=S)NCCCCCCNC(=S)NC2(C)CCS(=O)(=O)C2)CCS(=O)(=O)C1 (stereo not given) the results were Lassa entry inh inactive, Pf growth 48h inconclusive, CHX counter inactive, Shiga toxin inh inactive, Pf growth 96h inconclusive and Marburg entry inh inactive.
`O=C(CSc1nnc2c(n1)[nH]c1ccccc12)Nc1ccc(N2CCOCC2)cc1` gave Lassa entry inh inactive, Pf growth 48h inactive, CHX counter inactive, Shiga toxin inh inactive, Pf growth 96h inactive and Marburg entry inh inactive.
COc1ccc(-c2cc(=O)oc3cc(OCC(=O)N(C)C)ccc23)cc1 was read as Pf growth 48h inconclusive, CHX counter inactive, Shiga toxin inh inactive and Pf growth 96h 10µM.
`COc1ccc(-c2oc(NC(=O)CCl)c(C#N)c2-c2ccc(OC)cc2)cc1` gave Lassa entry inh inconclusive, CHX counter inactive, Shiga toxin inh inactive, Pf growth 96h 9.3µM and Marburg entry inh inconclusive.
For Cc1ccc2cc(CCNC(=O)Cc3cccs3)c(=O)[nH]c2c1 the results were Lassa entry inh inactive, Pf growth 48h inactive, CHX counter inactive, Shiga toxin inh inactive, Pf growth 96h inconclusive and Marburg entry inh inactive.
Screening NNC(=O)/C(=N/Nc1ccccc1)S(=O)(=O)c1ccc(Cl)cc1 returned Lassa entry inh 16µM, Pf growth 48h 9.3µM, CHX counter inactive, Shiga toxin inh inactive, Pf growth 96h 12µM and Marburg entry inh inconclusive.
Screening CCOC(=O)CNC(=O)Cn1cnc2c(oc3ccccc32)c1=O returned Pf growth 48h inactive, CHX counter 34, Shiga toxin inh inactive and Pf growth 96h inactive.
Screening O=C(CSc1ccc(-c2ccccn2)nn1)NCc1ccc(Cl)cc1 returned Lassa entry inh inactive, Pf growth 48h inconclusive, CHX counter inactive, Shiga toxin inh inactive, Pf growth 96h inactive and Marburg entry inh inactive.
For CC(C)c1ccc(/C=N/NC(=O)c2ccccc2Cl)cc1 the results were Pf growth 48h inactive, CHX counter 46, Shiga toxin inh 107 and Pf growth 96h inconclusive.
O=C(Nc1ccc2c(c1)CCC2)c1cc2ccccc2o1 was read as Lassa entry inh inconclusive, CHX counter 65.4, Shiga toxin inh 54.9, Pf growth 96h inactive and Marburg entry inh inactive.
COc1cc(SC)ccc1C(=O)Nc1ccc(C)cc1C was read as Lassa entry inh inconclusive, Pf growth 48h inactive, CHX counter 47, Shiga toxin inh 106, Pf growth 96h inconclusive and Marburg entry inh inconclusive.
Screening COC(=O)c1sc(C(F)(F)F)c(-c2ccccc2)c1S(=O)(=O)N1CCOCC1 returned Lassa entry inh inconclusive and Marburg entry inh inactive.
Cc1ccc(NC(=S)N2CCC(N(C)CC3CCCO3)CC2)cc1C (stereo not given) was read as Lassa entry inh inactive, Pf growth 48h inactive, CHX counter inactive, Shiga toxin inh inactive, Pf growth 96h 1.5µM and Marburg entry inh inactive.
`COc1ccc2nc(N/C(N)=N/S(C)(=O)=O)nc(C)c2c1` gave Pf growth 48h inactive, CHX counter inactive, Shiga toxin inh inactive and Pf growth 96h inactive.
